Source: PubChem BioAssay (National Center for Advancing Translational Sciences (NCATS))
An excerpt weighted towards active compounds, which were near 12% of everything screened.
Shiga toxin inh: A qHTS for Small Molecule Inhibitors of Shiga Toxin | Vero cells, Shiga toxin protein synthesis inhibition reporter | inhibition, % at 38.7 µM | actives 9.2% (n = 290,000); in the data active = inhibition mostly above about 28%, no sharp cut-off; inactive = mostly below about 43%; note: 0% is about no effect
Sm TGR block: qHTS Assay for the Inhibitors of Schistosoma Mansoni Peroxiredoxins; Schistosoma mansoni thioredoxin glutathione reductase (TGR), Q962Y6; purified TGR, DTNB reduction, TNB absorbance 405 nm; actives 3% (n = 360,000); Potency, µM (titrated, usually from 114 µM), for the others: at the highest dose activity change, negative = inhibition, actives largely listed as inhibitors; active = well fitted inhibition curve with a large enough effect; note: potency is the fitted concentration of half-maximal effect; % is set by controls: 0 for no effect and ±100 for the full control effect; nearly all actives have a fitted effect of over 60% in size
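Kinetic colorimetric format: TGR-catalysed, NADPH-driven DTNB reduction monitored via TNB absorbance. Enzyme dispensed at 20 nM; compound exposure 15 min at room temperature before reaction start.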
FMDV antiviral: High Throughput Screening for Foot and Mouth Disease Virus Antivirals | FMDV antiviral cell-based qHTS | Potency, µM (highest dose often 57.9 µM), inactives show top-dose activity change, negative = inhibition, usual class: inhibitors | actives 1.2% (n = 410,000); calls by dose curve; tested in HEK293T cells; note: read-out not given here; potency is the fitted concentration of half-maximal effect; % is set by controls: 0 for no effect and ±100 for the full control effect; nearly all actives have a fitted effect of over 45% in size
Cycloheximide cs: Cycloheximide Counterscreen for Small Molecule Inhibitors of Shiga Toxin | cell reporter, cycloheximide protein synthesis inhibition counterscreen | max response, % | actives 12% (n = 300,000); in the data active = max response mostly above about 13%, no sharp cut-off; inactive = mostly below about 14%; note: read at 38.3 µM for the half of the compounds with a filed dose; 0% is about no effect
The depositor's hits bear a star.

How did O=C(CCCc1ccccc1)N1CCc2ccccc21 do in these assays?
Shiga toxin inh: 109*; Sm TGR block: -16%; Cycloheximide cs: 49*

How did COc1ccc(/C=N/NC(=O)c2cc(C)oc2C)cc1OCc1ccccc1 do in these assays?
Shiga toxin inh: 32; Sm TGR block: 5%; FMDV antiviral: inconclusive; Cycloheximide cs: 12*

Results for CCc1ccn2cc(-c3ccc4c(c3)OCO4)nc2c1 ?
Shiga toxin inh: -24; Sm TGR block: -4%; FMDV antiviral: 8.9µM*; Cycloheximide cs: 5

Results for O=[N+]([O-])c1ccc(/C([O-])=C(/C(=S)NCc2ccco2)[n+]2ccccc2)cc1 ?
Shiga toxin inh: 1; Sm TGR block: 22µM*; FMDV antiviral: 18%; Cycloheximide cs: -3

Results for COCC(=O)Nc1cc(C(=O)NC2CCc3ccccc32)c2c(c1)nc(-c1ccncc1)n2C (centres undefined) ?
FMDV antiviral: -16%

How did Cc1c(Cl)cccc1NS(=O)(=O)c1ccc2[nH]cc(C(=O)NC3CCCC3)c(=O)c2c1 do in these assays?
Sm TGR block: -6%; FMDV antiviral: 18%

How did O=C(O/N=C1/CCCc2occc21)c1ccc(Cl)cc1Cl do in these assays?
Shiga toxin inh: 86*; Sm TGR block: -3%; FMDV antiviral: 7%; Cycloheximide cs: 54*

Results for O=C(OCC(=O)N1CCc2ccccc21)c1ccccc1F ?
Shiga toxin inh: 113*; Sm TGR block: 6%; FMDV antiviral: 45%; Cycloheximide cs: 45*

What do the screens show for `CCOc1ccc(C(c2c(O)cc(C)n(CCOC)c2=O)N2CCC(C)CC2)cc1` (centres undefined)?
Sm TGR block: 20µM*; FMDV antiviral: -14%

Results for COCCn1c(C)cc(O)c(C(c2ccccc2OC)N2CCCCC2)c1=O (centres undefined) ?
Sm TGR block: 10µM*; FMDV antiviral: -9%

What do the screens show for `COc1cccc2cc(CC(=O)c3ccc(C)c(C)c3)c(=O)oc12`?
Shiga toxin inh: -7; Sm TGR block: 6%; FMDV antiviral: 47%; Cycloheximide cs: 11

How did CCOc1ccc(N(C(=O)OC(C)(C)C)C(=O)c2ccc(O[Si](C)(C)C(C)(C)C)cc2)c(I)c1 do in these assays?
Shiga toxin inh: 9; Cycloheximide cs: 7

Results for CC(=N)c1c(O)c2ccccc2oc1=O ?
Shiga toxin inh: 53*; Sm TGR block: 12%; FMDV antiviral: 42%; Cycloheximide cs: 26*

Results for NC(=O)Cn1nc(-c2ccccc2)nc1-c1ccccc1 ?
FMDV antiviral: 4%

Results for Nc1c(C(=O)O)sc2nc3c(cc12)CCCC3 ?
Shiga toxin inh: 4; Sm TGR block: 0%; FMDV antiviral: -4%; Cycloheximide cs: -1

How did COc1ccc(N2C(=O)c3ccccc3NC2c2ccccc2O)cc1 (centres undefined) do in these assays?
Shiga toxin inh: 57*; Sm TGR block: -32%; FMDV antiviral: 16%; Cycloheximide cs: 43*

Results for CCOC(=O)C1CCCN(Cc2nc3ccc([N+](=O)[O-])cc3c(=O)n2-c2ccc(OC)cc2OC)C1 (centres undefined) ?
Shiga toxin inh: -9; Sm TGR block: inconclusive; FMDV antiviral: -21%; Cycloheximide cs: 4

How did Cn1nnnc1Sc1ncnc2scc(-c3ccc(F)cc3)c12 do in these assays?
Shiga toxin inh: 19; Sm TGR block: 3%; FMDV antiviral: 16µM*; Cycloheximide cs: -6

What do the screens show for `Cc1ccc(/C=N/N2CCN(c3ccccn3)CC2)cc1`?
Shiga toxin inh: 64*; Sm TGR block: -7%; FMDV antiviral: 23%; Cycloheximide cs: 47*

What do the screens show for `Nc1cccc(/C=C/c2ccncc2)c1`?
Shiga toxin inh: 59*; Sm TGR block: -25%; FMDV antiviral: 34%; Cycloheximide cs: 20*

How did Cc1cc(CNC(=O)c2cnn(-c3nccc(-c4cc(C)sc4C)n3)c2C2CC2)on1 do in these assays?
FMDV antiviral: 46%

Results for CCOC(=O)c1ccc(NS(=O)(=O)c2cc3c(cc2C)n(C)c(=O)c(=O)n3C)cc1 ?
Sm TGR block: 4%; FMDV antiviral: -13%

Results for CC1CCC(C(=O)NC(C(=O)OCC(=O)c2ccccc2)C(C)C)CC1 (centres undefined) ?
Sm TGR block: 1%; FMDV antiviral: inconclusive

What do the screens show for `COc1ccc(C(=O)NCCCc2ccccc2)cc1OC`?
Sm TGR block: -6%; FMDV antiviral: 14%; Cycloheximide cs: 14*
